Laboratory results published in PubChem BioAssay AID624296 (National Center for Advancing Translational Sciences (NCATS), 2012).
The campaign covered roughly 350,000 compounds. About 9,900 (2.8%) were called active. Not shown: some 15% with an inconclusive outcome. The full list was thinned out, with actives kept by preference. Values without a mark were called inactive. The call rests on the fitted dose curve; in most records, active means well fitted activation curve with a large enough effect; inconclusive means small, poorly fitted or top-dose-only effect; inactive means no such curve, though single readings can be large or run the other way.

Test: A quantitative high throughput screen for small molecules that induce DNA re-replication in MCF 10a normal breast cells. Further: nearly all actives have a fitted effect of over 50% in size. On activity, positive = re-replication: % of control where 0% means no effect.
Settings: MCF 10A DNA re-replication, Hoechst nuclear intensity, 48 h; series mostly up to 46.1 µM; activity, positive = re-replication: at the top concentration
Potency means the concentration at half of the fitted maximal effect.

| SMILES | activity, positive = re-replication [%] | Potency |
| --- | --- | --- |
| O=C(COC(=O)c1c(Cl)cccc1Cl)Nc1cccc(S(=O)(=O)NC2=NCCCCC2)c1 | 3.95 | – |
| O=Cc1c(N2CCN(c3cccc(Cl)c3)CC2)nc2ccccn2c1=O | 11.1 | – |
| CCSc1nnc(NC(=O)c2ccc(C)cc2)s1 | -13 | – |
| O=C(O[C@@H]1[C@H](Cc2ccccc2)NS(=O)(=O)[C@H]2C[C@@H]3C=C[C@]12O3)c1ccccc1Br | -7.18 | – |
| CCC(=O)Nc1ccc(C(=O)Nc2cccc(OC)c2)cc1 | -24 | – |
| O=C(NN=Cc1ccc([N+](=O)[O-])cc1)C1CC1 | -1.7 | – |
| O=S(=O)(Cc1ccc(Cl)cc1Cl)c1ccc(Cl)cc1 | – | 0.651 µM (active) |
| CCNc1nc(NCC)nc(N/N=C/c2ccc(O)c(OC)c2)n1 | -0.389 | – |
| COc1ccc(-c2cc(C(=O)n3cnc4ccccc43)c3ccccc3n2)cc1 | 10.2 | – |
| COc1cnn(-c2ccc([N+](=O)[O-])cc2)c(=O)c1Cl | – | 18.4 µM (active) |
| COC(=O)[C@]1(CC(C)C)N[C@H](c2ccc(SC3CCCCC3)cc2)[C@@H]2C(=O)N(C)C(=O)[C@@H]21 | -1.67 | – |
| Cc1cccc(CC2(O)C(=O)Nc3ccccc32)n1 (stereo not given) | -1.91 | – |
| O=C(CC(=O)c1cccnc1)c1ccccc1 | 1.86 | – |
| Nn1c(SCC(=O)NC2CCCc3ccccc32)nnc1C1CC1 (stereo not given) | -1.36 | – |
| COc1ccc(-n2c(=S)[nH]c3sc4c(c3c2=O)CCc2ccccc2-4)cc1 | -4.02 | – |
| CC(=O)Nc1ccc(S(=O)(=O)NC(C)C(=O)OCCOc2ccc(F)cc2)cc1 (stereo not given) | -3.06 | – |
| Cc1cc(NC(=O)CSc2nc3cc(Cl)ccc3c(=O)n2Cc2ccco2)no1 | – | 18.4 µM (active) |
| O=C(COC(=O)c1n[nH]c2ccccc12)Nc1ccccc1Br | 1.38 | – |
| Cn1c(N)c(C(=O)COC(=O)COc2ccc(Cl)cc2)c(=O)n(C)c1=O | -4.1 | – |
| COc1ccc(-n2nc3c(N4CCC(C(=O)NCc5ccccc5)CC4)nnc(C)c3c2C)cc1 | 4.26 | – |
| O=C(N/N=C\c1cc2c(cc1Cl)OCO2)c1ccc(Br)s1 | – | 5.8 µM (active) |
| COc1ccccc1C(=O)c1ccccc1C(=O)c1ccccc1 | 14.2 | – |

| SMILES | activity, positive = re-replication [%] | Potency |
| --- | --- | --- |
| Cc1ccc(S(=O)(=O)N2C[C@@H]3CCCC[C@@H]3[C@@H](C)[C@H]2c2cn(Cc3ccccc3)c3ccc(F)cc23)cc1 | 2.93 | – |
| CC(Oc1ccc2c(-c3ccccc3)cc(=O)oc2c1)C(=O)NC(Cc1c[nH]c2ccccc12)C(=O)O (stereo not given) | -19.5 | – |
| Cc1ccc(C2CC(=O)NC(SCC(=O)OCc3ccccc3)=C2C#N)o1 (stereo not given) | – | 20.6 µM (active) |
| CN(C(=O)c1cccc(NC(=O)Cc2ccc(NC(=O)C3CCCN(C(=O)C4CC4)C3)cc2)c1)C1CC1 (stereo not given) | -45.3 | – |
| O=c1[nH]nc(SCCS(=O)(=O)c2ccc(F)cc2)n1-c1ccccc1C(F)(F)F | – | 18.4 µM (active) |
| COc1ccc(C(=O)NCc2ccc(C)cc2)cc1S(=O)(=O)N1CCCC1 | -1.88 | – |
| COc1cc(/C=C2/C(=O)NN(c3cccc(Cl)c3)C2=O)cc(Br)c1O | -2.08 | – |
| Cc1c[n+]([O-])ccc1[N+](=O)[O-] | 142 | – |
| Nc1ccc2[nH]c(=S)sc2c1 | -3.92 | – |
| COc1cccc(NC(=O)CN(C)C(=O)/C=C/c2cn(-c3ccccc3)nc2-c2cccs2)c1 | 17.8 | – |
| Cc1ccc(NC(=O)CC(=O)Nc2ccc(C)cc2)cc1 | 2.57 | – |
| C/C(=C\c1ccccc1)C1NC(=O)c2c(sc3c2CCCC3)N1 (stereo not given) | – | 20.6 µM (active) |
| CC(=O)c1ccc(S(=O)(=O)NCCC(=O)N2CCN(c3ccccn3)CC2)cc1 | -6.67 | – |
| O=C(Cc1ccc(Br)cc1)N1CCN(c2ccccn2)CC1 | 24.3 | – |
| COc1ccc(C(=O)CSc2nc(C)cc(C)n2)cc1[N+](=O)[O-] | 19.8 | – |
| COc1cc(/C=C/C(=O)OCC(=O)c2ccccc2)cc(OC)c1OC | -2.78 | – |
| CC(C)(CNC(=O)c1ccc(Cl)c(S(=O)(=O)N2CCc3ccccc3C2)c1)N1CCOCC1 | – | 5.8 µM (active) |
| Cc1oc2c(c1C(=O)N1CCOCC1)C(=O)c1ccccc1C2=O | – | 16.4 µM (active) |
| CC(Oc1ccc(Br)cc1)C(=O)NC1CCCCCC1 (stereo not given) | -2.6 | – |
| COC(=O)c1cc2c(N)c(C(=O)c3ccc(Cl)cc3)sc2nc1C(OC)OC | – | 20.6 µM (active) |
| Cc1ccc(Cc2nc(-c3cccc(C)c3)no2)cc1 | 5.26 | – |
| CCOC(=O)c1sc(=S)n2c1[nH]c(=O)c1ccc(C(=O)OC)cc12 | 12.3 | – |

| SMILES | activity, positive = re-replication [%] | Potency |
| --- | --- | --- |
| CN(CC(=O)Nc1ccc(C(N)=O)cc1)S(=O)(=O)c1ccc2c(c1)OCCO2 | -1.22 | – |
| COc1ccccc1C1C2=C(COC2=O)Nc2cc3c(cc21)OCO3 (stereo not given) | -4.62 | – |
| COc1ccc(/C=N/NC(=O)c2ccc3c(c2)OCCO3)c(OC)c1 | 9.16 | – |
| O=C1NN(c2ccccc2)C(=O)/C1=C/c1ccc(-c2cccc(C(=O)O)c2)o1 | 10.3 | – |
| COc1cccc2c1C(=O)c1c(O)c3c(c(O)c1C2=O)CC(O)(C(C)=NNC(=O)c1ccc(Cl)c(Cl)c1)CC3OC1CC(N)C(O)C(C)O1 (stereo not given) | 1.42 | – |
| Cc1cc(C(=O)COc2ccccc2Cl)c(C)n1C1CC1 | 13.9 | – |
| Cc1ccc(-c2nn(-c3ccccc3)cc2/C=C2\SC(=S)N(CCCCCC(=O)O)C2=O)o1 | – | 18.4 µM (active) |
| CCOc1ccc2nc(N3CCCN(C(=O)Nc4ccccc4C)CC3)c(C#N)cc2c1 | – | 16.4 µM (active) |
| CC(C)(C)S(=O)(=O)N1Cc2cc(CO)cc(CCO)c2[C@H]1CCO | -6.05 | – |
| Cc1ccc(C(=O)NNC(=O)c2ccc3c(c2)OCCO3)cc1 | 9.08 | – |
| O=S(=O)(NCCc1ccc(F)cc1)c1cccc2cccnc12 | -10.9 | – |
| COc1ccccc1Cn1c(=S)[nH]c2cc(C(=O)N3CCN(C)CC3)ccc2c1=O | 29.4 | – |
| C#Cc1ccc([C@@H]2C=C(C(=O)O)O[C@H](OCCCCO)C2)cc1 | -5.28 | – |
| CCOC(=O)C1=C(CC)Nc2ccccc2N=C1N | -1.41 | – |
| Cc1cc(C(=O)COc2ccc(Br)cc2F)c(C)n1C1CC1 | -1.62 | – |
| O=C1C=C(c2ccc(Cl)cc2)C(=O)N1Nc1ccccc1 | – | 5.8 µM (active) |
| COC(=O)Cc1nc2c(N)nc(N)nc2[nH]c1=O | -1.99 | – |
| O=C(N/N=C/c1ccccn1)c1cccnc1 | -7.85 | – |
| O=C(Cc1ccc(NC(=O)C2CCCN(C(=O)CCc3ccccc3)C2)cc1)Nc1ccc(C(=O)N2CCOCC2)cc1 (stereo not given) | -4.89 | – |
| C[C@]12CCC(=O)C=C1C=CC1C2CC[C@@]2(C)C1CC[C@@]21CCC(=O)O1 (stereo not given in full) | -1.52 | – |
| O=C(c1nnc(-c2ccc(Cl)cc2)o1)C1CCCC1 | 0.097 | – |
